About 79,000 compounds went through this panel and 15% of them were active in at least one assay; those are over-represented in the sample as a whole. Unmarked numbers belong to inactive results. The source made the active and inactive calls. Cut-off read from the data, not from the text of the source: active = growth inhibition above about 70%; inactive = the rest.
Legend:
[1] = NCI Yeast Anticancer Drug Screen. Data for the rad50 strain (AID 155);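 note: 0% = growth of vehicle-only cultures of the same strain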; details: S. cerevisiae rad50 strain growth inhibition, active compounds read high
Summary of the method: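 Cells are treated with compound, grown, and their growth is then scored against vehicle-only cultures of the same repair-deficient yeast strain.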

[2] = NCI Yeast Anticancer Drug Screen. Data for the mec2-1 strain (AID 157); details: S. cerevisiae mec2-1 strain, active compounds read high
Summary of the method: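 Vehicle-treated cultures served as reference for growth inhibition of compound-exposed mec2-1 yeast.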

[3] = NCI Yeast Anticancer Drug Screen. Data for the sgs1 mgt1 strain (AID 161);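 note: 0% = growth of cultures given vehicle only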; details: S. cerevisiae sgs1 mgt1 strain, active compounds read high
Summary of the method: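 Mutant yeast exposed to compound; growth scored against vehicle-only wells.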

[4] = NCI Yeast Anticancer Drug Screen. Data for the cln2 rad14 strain (AID 165);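 note: 0% = growth equal to vehicle treated cultures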; details: S. cerevisiae cln2 rad14 strain, active compounds read high
Summary of the method: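 Each compound was tested on cln2 rad14 yeast. Inhibition of growth was calculated against vehicle-exposed controls.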

[5] = NCI Yeast Anticancer Drug Screen. Data for the bub3 strain (AID 167); details: S. cerevisiae bub3 mutant strain, active compounds read high
Summary of the method: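 Part of a panel of yeast mutants defective in DNA damage repair or cell cycle regulation. Each strain is grown with compound, and inhibition is calculated relative to solvent-treated cultures.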

[6] = NCI Yeast Anticancer Drug Screen. Data for the mlh1 rad18 strain (AID 175); details: S. cerevisiae mlh1 rad18 strain growth inhibition, active compounds read high
Summary of the method: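 Vehicle-treated cultures served as the reference for growth inhibition in a yeast strain carrying DNA damage repair alterations exposed to each compound.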

[7] = at 5.0 µM (retest, dose inferred, filed as 0.5)
[8] = at 50.0 µM (retest, dose inferred, filed as 5.0)

SMILES | growth inhibition [1, 7] | growth inhibition [1, 8] | growth inhibition ([1]; at 50.0 µM) | growth inhibition [2, 7] | growth inhibition [2, 8] | growth inhibition ([2]; at 50.0 µM) | growth inhibition [3, 7] | growth inhibition [3, 8] | growth inhibition ([3]; at 50.0 µM) | growth inhibition [4, 7] | growth inhibition [4, 8] | growth inhibition ([4]; at 50.0 µM) | growth inhibition [5, 7] | growth inhibition [5, 8] | growth inhibition ([5]; at 50.0 µM) | growth inhibition [6, 7] | growth inhibition [6, 8] | growth inhibition ([6]; at 50.0 µM)
O=[N+]([O-])c1ccc(N2CCCC(n3cccc3)C2)c([N+](=O)[O-])c1 (stereo not given) | 7% | 38% | 47.6% | -2% | 5% | 46.2% | 4% | 27% | 61.3% | 12% | 49% | 50.2% | -9% | 50% | 67.6% | 1% | 55% | 48.5%
C=[CH][Sn]([CH]=C)([S]c1cccc2cccnc12)[S]c1cccc2cccnc12 | 12% | 99% (active) | 92% (active) | 16% | 100% (active) | 91.5% (active) | 27% | 99% (active) | 92.3% (active) | 16% | 99% (active) | 75.5% (active) | 19% | 94% (active) | 83.7% (active) | 18% | 99% (active) | 91.8% (active)
O=C1OC(CC(=O)c2ccc(Cl)cc2Cl)C(Cl)=C1Cl (stereo not given) | 0% | 20% | 51% | 8% | 32% | 53.4% | 4% | 50% | 93% (active) | 1% | 6% | 78.4% (active) | -7% | 10% | 58.5% | -1% | 41% | 97.3% (active)
Oc1cc(Br)cc2cc(Br)cnc12 | 92% (active) | 98% (active) | 84.4% (active) | 89% (active) | 98% (active) | 89.5% (active) | 95% (active) | 98% (active) | 80.5% (active) | 96% (active) | 96% (active) | 84.8% (active) | 92% (active) | 97% (active) | 85.5% (active) | 96% (active) | 98% (active) | 78.3% (active)
C1=NC(N(Cc2ccccc2)Cc2ccccc2)N(Cc2ccccc2)N1 (stereo not given) | 26% | 95% (active) | 92.4% (active) | -1% | 95% (active) | 93.6% (active) | 14% | 94% (active) | 92.1% (active) | -1% | 95% (active) | 89.8% (active) | -14% | 96% (active) | 92.2% (active) | -19% | 96% (active) | 88.8% (active)
Clc1ccc(CSc2ncnc3c2ncn3C2CCCCO2)cc1 (stereo not given) | -5% | 97% (active) | 97.5% (active) | -7% | 96% (active) | 97.5% (active) | 15% | 92% (active) | 97.5% (active) | -20% | 88% (active) | 94.3% (active) | -15% | 78% (active) | 95.8% (active) | 3% | 96% (active) | 97% (active)
NCCC1=CCCCC1 | 1% | 95% (active) | 88.2% (active) | 5% | 97% (active) | 90.5% (active) | 2% | 98% (active) | 88.3% (active) | -7% | 96% (active) | 35.6% | -4% | 96% (active) | 65% | -2% | 97% (active) | 90% (active)
C/C(=N/O)c1ccc2c(c1)C(=NO)c1cc(/C(C)=N/O)ccc1-2 | 19% | 98% (active) | 89.9% (active) | -10% | 99% (active) | 94.7% (active) | 10% | 99% (active) | 94.2% (active) | 14% | 99% (active) | 93.7% (active) | 21% | 98% (active) | 93.5% (active) | 1% | 98% (active) | 91% (active)
COc1ccccc1C(=O)N(Cc1ccccc1)c1ccc(Cl)c(C(=O)OC(C)C)c1 | 28% | 59% | 15.3% | -7% | 14% | 1.25% | 1% | 33% | -33.3% | -6% | 14% | 10.5% | -55% | 15% | -8.1% | 3% | 31% | 19.1%
CC(=O)OC1CCC2(C)C3CCC4(C)C(CCC4(Br)C(=O)CBr)C3CC(Br)C2(Br)C1 (stereo not given) | -1% | 19% | 68.8% | -5% | 15% | 52.2% | -5% | 10% | 53.4% | -2% | 9% | 26.9% | -3% | 7% | 49.5% | 3% | -3% | 76.4% (active)

— PubChem BioAssay (NCI)
